Assay results from ChEMBL document CHEMBL3988442, “University of Dundee, Small-Polar-MMV Screening Library” (2021).
Among all 48,000 compounds or so, about 13,000 (27%) showed an effect of 50% or more. This is one part of the list.

What follows are compounds tested on Wolbachia pipientis (assay: Anti-Wolbachia Cell-Based Screen). Conditions: 5 µM.
Format: functional
Design: scale not given: in the data most compounds retested in dose-response had high values

| Compound | Percent Effect [%] |
| --- | --- |
| NC(=O)c1ccc(-n2ccnc2-c2cccc(O)c2)cc1N1CCCC1 | -15.85 |
| COc1ccc(S(=O)(=O)N2CCOC[C@H](Oc3cnccn3)C2)cc1 | -5.156 |
| COc1ccc(-n2cnnc2SCC(C)(C)O)cn1 | -5.422 |
| O=C(NC1CCCC1)C1CCN(c2cc(-n3ccnc3)ncn2)CC1 | -4.5 |
| O=C(COCc1nc(-c2ccncc2)no1)N1CCCCCC1 | -13.27 |
| COC(=O)N1CCCCC1C(=O)N(C)Cc1cc(-c2cccnc2)no1 (stereo unspecified) | -13.17 |
| c1ccc2c(Cc3nnc([C@H]4CCN(C5CCCCC5)C4)o3)c[nH]c2c1 | 3.447 |
| Cc1ncnc2c1CCN(C(=O)c1cccc(F)c1)CC2 | -5.781 |
| O=C(c1coc(COc2cccc3cnccc23)n1)N1CCCCCC1 | 5.374 |
| Cc1ncnc2c1CCN(Cc1ccccn1)CC2.O=C(O)C(F)(F)F.O=C(O)C(F)(F)F | -3.635 |
| CC(=O)NCCNC(=O)c1cnc(C(C)(C)C)s1 | 109.1 |
| Cc1nc2n(n1)CC(NCc1nc(-c3cccs3)no1)CC2 (stereo unspecified) | -19.82 |
| CCN(Cc1cccc(C(=O)Nc2cn(C)nn2)c1)[C@H]1COC[C@@H]1O | 20.02 |
| CC(NC(=O)C1CCN(C(C)C)CC1)c1nncn1C1CCCC1 (stereo unspecified) | -21.33 |
| O=C(CCn1cncn1)NCC1CCS(=O)(=O)C1 (stereo unspecified) | 0.07359 |
| CCN(CC)CCNC(=O)c1ccc(-n2ccc3ccccc32)s1 | 94.19 |

| Compound | Percent Effect [%] |
| --- | --- |
| Cc1nn(C)c2nc(N(Cc3ccncc3)CC3CCCO3)sc12 (stereo unspecified) | -11.41 |
| N#Cc1ccccc1C(=O)N1C[C@H]2CC[C@@H]1CN(c1ncccn1)C2 | -29.72 |
| c1cncc(C2=NOC3(CCN(Cc4c[nH]c5ccccc45)CC3)C2)c1 | 119 |
| Cc1cc(NCCc2nnc(N)s2)nc(-c2cccnc2)n1 | 111.6 |
| O=C(CCNC(=O)C1=Cc2ccccc2OC1)Nc1cccnc1 | -5.743 |
| Cc1ncsc1CCCNC(=O)C1CC2(CCNCC2)CN1C (stereo unspecified) | 23.09 |
| CCS(=O)(=O)N1CCC2(CC1)CC(OCC1CC1)CO2 (stereo unspecified) | -14.92 |
| CCS(=O)(=O)N1CCCC2(CCCN2Cc2cccc(F)c2)C1.O=C(O)C(F)(F)F (stereo unspecified) | -5.383 |
| CC(=O)N1CCC(CCNC(C)c2cc(C)cc(C)c2)CC1 (stereo unspecified) | -3.402 |
| O=C(NCc1ccccc1)NCc1nc(-c2ccncc2)n[nH]1 | 100.9 |
| Cc1cnc(N2CCC3(CCN(CC4CCCC4)C3=O)CC2)nc1.O=C(O)C(F)(F)F | 94.42 |
| Cc1nc(CN2CCCC(NCc3c(C)nc4sccn34)C2)no1 (stereo unspecified) | -4.535 |
| Cc1nc(NC2CCCC2)cc(C2CCN2C(=O)c2cnn(C)c2)n1 (stereo unspecified) | 99.12 |
| CCN(C)C(=O)c1ccc(N2CCC(Oc3cccc(F)c3)CC2)nc1 | -6.141 |
| CN(c1ncnc2ccccc12)C1CCCN(c2cccnn2)C1 (stereo unspecified) | 80.98 |
